Measured values published in PubChem BioAssay (NCI).
Compounds without any hit were thinned out: in the full panel of roughly 79,000, 15% have a hit. Values without a mark were called inactive. Activity calls are given as the source filed them. Cut-off read from the data, not from the text of the source: active = growth inhibition above about 70%; inactive = the rest.

Assays:
[1] = NCI Yeast Anticancer Drug Screen. Data for the rad50 strain (AID 155);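 note: 0% = growth of vehicle-only cultures of the same strain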; details: S. cerevisiae rad50 strain growth inhibition, hits give high values
Method in brief: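 Cells are treated with compound, grown, and their growth is then scored against vehicle-only cultures of the same repair-deficient yeast strain.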

[2] = NCI Yeast Anticancer Drug Screen. Data for the mec2-1 strain (AID 157); details: S. cerevisiae mec2-1 strain, hits give high values
Method in brief: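 Each compound was tested on mec2-1 yeast, a strain altered in DNA damage repair or cell cycle control. Growth inhibition is reported relative to vehicle.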

[3] = NCI Yeast Anticancer Drug Screen. Data for the sgs1 mgt1 strain (AID 161);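 note: 0% = growth of cultures given vehicle only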; details: S. cerevisiae sgs1 mgt1 strain, hits give high values
Method in brief: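 Test agents were incubated with a DNA-repair-mutant yeast strain. Growth was then read and compared against vehicle-treated controls.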

[4] = NCI Yeast Anticancer Drug Screen. Data for the cln2 rad14 strain (AID 165);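 note: 0% = growth equal to vehicle treated cultures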; details: S. cerevisiae cln2 rad14 strain, hits give high values
Method in brief: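 Test compounds were added to cln2 rad14 yeast cultures; inhibition of growth was then determined by comparison with vehicle treatment.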

[5] = NCI Yeast Anticancer Drug Screen. Data for the bub3 strain (AID 167); details: S. cerevisiae bub3 mutant strain, hits give high values
Method in brief: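 Part of a panel of yeast mutants defective in DNA damage repair or cell cycle regulation. Each strain is grown with compound, and inhibition is calculated relative to solvent-treated cultures.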

[6] = NCI Yeast Anticancer Drug Screen. Data for the mlh1 rad18 strain (AID 175); details: S. cerevisiae mlh1 rad18 strain growth inhibition, hits give high values
Method in brief: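 Inhibition values reflect reduced growth of mutant yeast versus vehicle-treated controls following compound exposure; the mutations affect DNA damage repair.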

[7] = at 5.0 µM (retest, dose inferred, filed as 0.5)
[8] = at 50.0 µM (retest, dose inferred, filed as 5.0)

Structure (SMILES)	growth inhibition [1, 7]	growth inhibition [1, 8]	growth inhibition ([1]; at 50.0 µM)	growth inhibition [2, 7]	growth inhibition [2, 8]	growth inhibition ([2]; at 50.0 µM)	growth inhibition [3, 7]	growth inhibition [3, 8]	growth inhibition ([3]; at 50.0 µM)	growth inhibition [4, 7]	growth inhibition [4, 8]	growth inhibition ([4]; at 50.0 µM)	growth inhibition [5, 7]	growth inhibition [5, 8]	growth inhibition ([5]; at 50.0 µM)	growth inhibition [6, 7]	growth inhibition [6, 8]	growth inhibition ([6]; at 50.0 µM)
Fc1ccc2c(c1)Nc1cc(F)cc(F)c1S2	-4%	54%	2.7%	-5%	12%	-2%	-4%	36%	65.7%	0%	1%	2.75%	-3%	5%	40.8%	-6%	48%	21.5%
COc1cccc(/C=C(\NC(=O)c2ccccc2)c2nc3ccccc3s2)c1	64%	96% (active)	98.3% (active)	18%	96% (active)	98.2% (active)	53%	97% (active)	98.8% (active)	13%	97% (active)	97.7% (active)	29%	97% (active)	97.4% (active)	25%	96% (active)	98.3% (active)
O=C1Nc2ccccc2SC1c1ccccc1 (centres undefined)	3%	97% (active)	98.2% (active)	15%	99% (active)	99.6% (active)	-2%	99% (active)	99.5% (active)	10%	99% (active)	98.8% (active)	19%	98% (active)	99.3% (active)	10%	99% (active)	98.8% (active)
CCc1ccc(/C(C)=N/NC(N)=S)cc1	-4%	89% (active)	53.6%	-4%	95% (active)	19.9%	3%	91% (active)	42.8%	-18%	74% (active)	54.8%	-9%	92% (active)	34.8%	-2%	93% (active)	74.5% (active)
COC(=O)C(Sc1ccc(Cl)cc1)C1SC(=S)N(C)C1=O (centres undefined)	34%	99% (active)	62%	19%	99% (active)	41.5%	21%	99% (active)	65.9%	27%	99% (active)	37.2%	15%	99% (active)	84.8% (active)	38%	98% (active)	58%
Cc1cc(C)nc(NS(=O)(=O)c2ccc(Nc3c4ccccc4nc4c(C(=O)NC(CO)(CO)CO)cccc34)cc2)n1	-11%	26%	81.8% (active)	4%	-2%	-6.1%	0%	-8%	4.9%	39%	-2%	42.4%	4%	12%	4.45%	-3%	4%	-8.4%
O=C(Oc1ccc(O)c2ccccc12)c1ccccc1	0%	2%	98.7% (active)	-3%	6%	98.6% (active)	1%	-16%	98.3% (active)	-7%	-5%	98.5% (active)	-5%	5%	98.5% (active)	-7%	7%	97.2% (active)
C/C=C/CSc1cc(NC(=S)c2ccsc2C)ccc1Cl	-6%	83% (active)	88.2% (active)	-1%	82% (active)	85.8% (active)	43%	88% (active)	91.2% (active)	-19%	80% (active)	84.3% (active)	-2%	88% (active)	88.6% (active)	6%	89% (active)	86.8% (active)
C=CCOCCC(=O)OCC=C	0%	-2%	7%	1%	0%	40.4%	1%	-1%	15.9%	-1%	0%	72.2% (active)	-2%	-1%	67.4%	-1%	-1%	70.8% (active)
CCOC(=O)/C=C(\CC(=O)OCC)C(=O)OCC	-3%	3%	99.5% (active)	-1%	-8%	99.7% (active)	-1%	5%	99.2% (active)	-3%	-6%	13.4%	4%	25%	99.5% (active)	-3%	-2%	99.3% (active)
COc1cccc2nc3c(C(=O)NCCN(C)C)cccc3cc12	60%	94% (active)	81.7% (active)	15%	43%	15.9%	24%	56%	10.4%	15%	49%	-7.1%	22%	47%	-50.6%	24%	65%	0.05%
O=C1NC(c2ccccc2)(c2ccccc2)C(=O)N1SC(Cl)(Cl)Cl	98% (active)	98% (active)	90.3% (active)	100% (active)	99% (active)	89.3% (active)	99% (active)	99% (active)	90.8% (active)	99% (active)	99% (active)	89.7% (active)	99% (active)	98% (active)	88.5% (active)	98% (active)	99% (active)	87.2% (active)
CCCCN(CCCC)CN1C(=O)/C(=C/c2ccc(NC(C)=O)cc2)NC1=S	7%	62%	78% (active)	-7%	64%	79.6% (active)	-1%	64%	79.9% (active)	-2%	63%	79.8% (active)	-15%	53%	72.7% (active)	-3%	79% (active)	86.2% (active)
CCOC(=O)c1ccc2c(c1)Cc1cc([N+](=O)[O-])ccc1-2	1%	65%	43.6%	-2%	37%	15.8%	7%	72% (active)	51%	-97%	12%	4.15%	43%	89% (active)	80.8% (active)	7%	57%	58.1%
COC(OC)C1C2C3C=CC(C4C(=O)OC(=O)C34)C12 (centres undefined)	-5%	0%	76.5% (active)	-16%	-4%	98.4% (active)	-15%	-13%	29.4%	-2%	-5%	98.3% (active)	0%	14%	97.2% (active)	6%	2%	98.6% (active)
O=C(Nc1ccc(Cl)cc1)c1cccc([N+](=O)[O-])c1O	9%	13%	32.8%	5%	11%	-8.45%	8%	11%	70.8% (active)	-3%	34%	-22%	6%	10%	-5%	7%	16%	11.2%
O=C1C2C3CCC(O3)C2C(=O)N1c1cccc2ccccc12 (centres undefined)	-1%	-27%	-1.2%	-5%	-5%	8.15%	-3%	1%	49%	0%	1%	-7.35%	0%	7%	-10.4%	0%	5%	8.3%
CCOc1ccccc1/C=C1\NC(=O)N(/C=C2\C(=O)Oc3ccccc3C2=O)C1=O	6%	96% (active)	93.7% (active)	-13%	96% (active)	94.2% (active)	0%	85% (active)	97.2% (active)	6%	95% (active)	88.5% (active)	-4%	96% (active)	94.7% (active)	1%	89% (active)	95.5% (active)
